In PubChem BioAssay (Tox21):
“And” between values parts separate entries of the source, which are not always exact repeats. Identical values can stand only once. Records with an inconclusive call do not appear. Where a structure was tested more than once in an assay, its records may differ in their call. The source made the active and inactive calls. Unless noted, the call rests on the fitted dose curve; in most records, active means well fitted curve in the direction sought with a large enough effect in the repeat runs; inconclusive means weak or mixed curves; inactive means no such curve, though single readings can be large; an effect the other way counts as inactive or inconclusive. Starred links: 1 amine or outer side, 2 acyl side, 3 side chain; linkers in the order of their positions; H or OH if unused. Positions of bridges follow the written chain, without caps; N, C: chain ends. Non-standard residues stand in square brackets, D forms with d. Residues, ends and D or L forms follow the SMILES beside them. Chains are numbered I, II in the order given. Actinocin(9to1) = Cc1c2oc3c(C)ccc(C(=O)[*:1])c3nc-2c(C(=O)[*:2])c(N)c1=O; NMeV = CN[C@H](C(=O)O)C(C)C; Sar = CNCC(=O)O

Legend:
[1] = A CellTox Green Cytotoxicity Assay to monitor cytotoxicity in HepG2 cells - 0 hour (AID 1224882); further: nearly all actives have a fitted effect of over 35% in size
Method in brief: (§1)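 HepG2 cells were seeded together with the CellTox Green dye at 600 cells/well, left 5 h at 37 C/5% CO2, then given compounds in DMSO. Fluorescence from dye bound to dead-cell DNA was read repeatedly over 40 h of treatment at 37 C.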

[2] = A CellTox Green Cytotoxicity Assay to monitor cytotoxicity in HepG2 cells - 32 hour (AID 1224883); further: nearly all actives have a fitted effect of over 50% in size; further: potency means the concentration at half of the fitted maximal effect
Method in brief: as §1

[3] = A CellTox Green Cytotoxicity Assay to monitor cytotoxicity in HEK293 cells - 8 hour (AID 1224884); further: nearly all actives have a fitted effect of over 35% in size; further: potency means the concentration at half of the fitted maximal effect
Method in brief: (§2)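 HEK293 cells premixed with CellTox Green dye were seeded at 600 cells/well and left 5 h at 37 C/5% CO2 before pin transfer of 23 nL compound in DMSO. Fluorescence from dye bound to dead-cell DNA was read during 40 h treatment.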

[4] = qHTS RealTime-Glo MT Cell Viability Assay in HepG2 cells - 16 hour (AID 1224885); further: nearly all actives have a fitted effect of over 50% in size; further: potency means the concentration at half of the fitted maximal effect
Method in brief: (§3)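 qHTS, HepG2, 600 cells/well, RealTime-Glo (NanoLuc + prosubstrate) added with cells; 5 h preincubation; DMSO compound addition; 37 C; luminescence at 0/8/16/24/32/40 h.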

[5] = qHTS RealTime-Glo MT Cell Viability Assay in HEK293 cells - 24 hour (AID 1224886); further: nearly all actives have a fitted effect of over 50% in size; further: potency means the concentration at half of the fitted maximal effect
Method in brief: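 Assay medium contained NanoLuc luciferase plus cell-permeant prosubstrate, added with HEK293 cells at 600 cells/well. After 5 h at 37 C/5% CO2 compounds were added; plates stayed at 37 C for 40 h with serial luminescence reads.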

[6] = qHTS RealTime-Glo MT Cell Viability Assay in HEK293 cells - 8 hour (AID 1224887); further: nearly all actives have a fitted effect of over 50% in size; further: potency means the concentration at half of the fitted maximal effect
Method in brief: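 HEK293 cells mixed with RealTime-Glo reagents (NanoLuc plus cell-permeant prosubstrate) at 600 cells/well, preincubated 5 h at 37 C/5% CO2, then given 23 nL compound in DMSO. Nonlytic luminescence from viable cells was read at 0, 8, 16, 24, 32 and 40 h.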

[7] = qHTS RealTime-Glo MT Cell Viability Assay in HepG2 cells - 0 hour (AID 1224889); further: nearly all actives have a fitted effect of over 50% in size
Method in brief: as §3

[8] = A CellTox Green Cytotoxicity Assay to monitor cytotoxicity in HepG2 cells - 8 hour (AID 1224890); further: nearly all actives have a fitted effect of over 45% in size; further: potency means the concentration at half of the fitted maximal effect
Method in brief: as §1

[9] = qHTS assay to identify small molecule antagonists of the estrogen receptor alpha (ER-alpha) signaling pathway using the BG1 cell line in the presence of 0.1 nM 17-beta-estradiol - cell viability counter screen (AID 1259241); further: nearly all actives have a fitted effect of over 40% in size; further: potency means the concentration at half of the fitted maximal effect
Method in brief: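 Cells were plated and left 24 hr, compounds in DMSO were pinned in, 17beta-estradiol was added to 0.1 nM final, and after 22 hr CellTiter-Fluor reagent was added for 30 min before fluorescence was read.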

[10] = qHTS assay to identify small molecule antagonists of the androgen receptor (AR) signaling pathway using the MDA cell line in the presence of 0.5 nM R1881 - cell viability counter screen (AID 1259242); further: nearly all actives have a fitted effect of over 45% in size; further: potency means the concentration at half of the fitted maximal effect
Method in brief: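 MDA-kb2 cells (human breast carcinoma, stably carrying MMTV-luciferase reporter) were exposed to compounds with 0.5 nM R1881 (final) for 16 hr at 37C, 0% CO2; viability then read as live-cell protease fluorescence (CellTiter-Fluor, 30 min) in the same wells.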

[11] = target: Androgen receptor (Homo sapiens) (UniProt P10275); assay: qHTS assay to identify small molecule antagonists of the androgen receptor (AR) signaling pathway using the MDA cell line in the presence of 0.5 nM R1881 (AID 1259243); further: nearly all actives have a fitted effect of over 50% in size; further: potency means the concentration at half of the fitted maximal effect
Method in brief: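 MDA-kb2 human breast carcinoma cells carrying an MMTV-luciferase reporter (AR- and GR-responsive) were plated, rested 5 hr at 37C, dosed with compounds, then stimulated with 0.5 nM R1881 (final) for 16 hr; luminescence was read after ONE-Glo.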

[12] = target: Estrogen receptor (Homo sapiens) (UniProt P03372); assay: qHTS assay to identify small molecule antagonists of the estrogen receptor alpha (ER-alpha) signaling pathway using the BG1 cell line in the presence of 0.1 nM 17-beta-estradiol (AID 1259244); further: nearly all actives have a fitted effect of over 50% in size; further: potency means the concentration at half of the fitted maximal effect
Method in brief: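 VM7Luc4E2 cells (endogenous full-length ER-alpha, stable 4xERE-luciferase) were grown 5 days in phenol red-free medium with charcoal-stripped FBS, then exposed 22 h at 37C to compounds plus 0.1 nM (final) 17beta-estradiol; ONE-Glo luminescence read-out.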

[13] = qHTS assay to identify small molecule HDAC inhibitors - cell viability counter screen (AID 1259365); further: nearly all actives have a fitted effect of over 50% in size; further: potency means the concentration at half of the fitted maximal effect
Method in brief: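 Counter screen in wild-type HCT-116 cells: compounds dissolved in DMSO are pin-transferred onto overnight-plated cells and left 2hr at 37C. ATP-based CellTiter-Glo luminescence then measures viable cells.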

[14] = qHTS assay to identify small molecule agonists of the sonic hedgehog signaling (Shh) pathway - cell viability counter screen (AID 1259366); further: nearly all actives have a fitted effect of over 50% in size; further: potency means the concentration at half of the fitted maximal effect
Method in brief: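 Cells are plated at 2,000 per well and left 4hr at 37C, 5% CO2 before compound addition. After 23hr of treatment, CellTiter-Fluor reagent is added for 1hr at 37C and fluorescence is measured.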

[15] = qHTS assay to identify small molecule antagonists of the sonic hedgehog signaling (Shh) pathway - cell viability counter screen (AID 1259367); further: nearly all actives have a fitted effect of over 55% in size; further: potency means the concentration at half of the fitted maximal effect
Method in brief: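 Cells: 3T3 Gli1-Luc, 2,000/well, 4 hr pre-incubation. Compounds in DMSO, then conditioned medium. Incubation 24 hr, 37C, 5% CO2. CellTiter-Fluor at 23 hr, 1 hr, fluorescence.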

[16] = qHTS assay to identify small molecule agonists of the sonic hedgehog signaling (Shh) pathway (AID 1259368; calls by dose curve; further: series mostly up to about 92 µM; nearly all actives have a fitted effect of over 15% in size)
Method in brief: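 NIH/3T3-derived 3T3Gli1-Luc cells carrying a stably integrated Gli1 response element–firefly luciferase reporter were plated, left 4 hr at 37 C, then given compounds in DMSO for 24 hr. Luminescence was read 30 min after adding luciferase reagent.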

[17] = qHTS assay to identify small molecule antagonists of the sonic hedgehog signaling (Shh) pathway (AID 1259369; calls by dose curve; further: nearly all actives have a fitted effect of over 45% in size; further: potency means the concentration at half of the fitted maximal effect)
Method in brief: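 NIH/3T3-derived 3T3Gli1-Luc cells with stably integrated Gli1-Luc reporter were preincubated 4hr at 37 C, then given compounds in DMSO plus Shh conditioned medium and incubated 24hr. Firefly luciferase luminescence read after 30min reagent at room temperature.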

[18] = qHTS assay to identify small molecule HDAC inhibitors (AID 1259364); further: top concentration of the series differs between compounds; nearly all actives have a fitted effect of over 45% in size
Method in brief: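 Wild-type HCT-116 cells were plated overnight, exposed to compounds for 2 h at 37 °C, then given HDAC-Glo class I/II luminogenic reagent for 30 min at room temperature before luminescence was read.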

[19] = A CellTox Green Cytotoxicity Assay to monitor cytotoxicity in HEK293 cells - 16 hour (AID 1224888); further: nearly all actives have a fitted effect of over 35% in size
Method in brief: as §2

[20] = qHTS assay to identify small molecule phospholipidosis (PLD) inducers (AID 1259344; active means well fitted curve in the direction sought with a large enough effect; an effect the other way counts as inactive or inconclusive)
Method in brief: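 Phospholipidosis is scored by imaging LipidTOX-stained pits in HepG2 cells exposed to compound for 24 h at 37 C; pit counts and integrated intensities per well and per cell serve as outputs.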

Measured: Potency

Chain of Estrogen receptor (Homo sapiens) (P03372 whole entry, looked up): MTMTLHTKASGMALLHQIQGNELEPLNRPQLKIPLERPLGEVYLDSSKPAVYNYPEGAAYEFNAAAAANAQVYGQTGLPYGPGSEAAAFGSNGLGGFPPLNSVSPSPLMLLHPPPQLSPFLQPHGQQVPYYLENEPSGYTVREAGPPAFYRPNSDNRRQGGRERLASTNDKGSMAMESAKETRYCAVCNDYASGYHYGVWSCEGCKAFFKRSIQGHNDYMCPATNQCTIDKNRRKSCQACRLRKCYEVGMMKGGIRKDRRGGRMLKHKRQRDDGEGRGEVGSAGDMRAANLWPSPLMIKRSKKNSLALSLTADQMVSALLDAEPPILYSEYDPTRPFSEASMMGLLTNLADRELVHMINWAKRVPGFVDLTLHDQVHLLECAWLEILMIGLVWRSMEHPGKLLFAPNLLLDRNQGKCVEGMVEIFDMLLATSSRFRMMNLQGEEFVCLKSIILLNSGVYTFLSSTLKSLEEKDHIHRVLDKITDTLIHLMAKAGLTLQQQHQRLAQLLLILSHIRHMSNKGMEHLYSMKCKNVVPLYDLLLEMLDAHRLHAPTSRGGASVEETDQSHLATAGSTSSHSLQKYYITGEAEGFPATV
Chain of Androgen receptor (Homo sapiens) (P10275 whole entry, looked up): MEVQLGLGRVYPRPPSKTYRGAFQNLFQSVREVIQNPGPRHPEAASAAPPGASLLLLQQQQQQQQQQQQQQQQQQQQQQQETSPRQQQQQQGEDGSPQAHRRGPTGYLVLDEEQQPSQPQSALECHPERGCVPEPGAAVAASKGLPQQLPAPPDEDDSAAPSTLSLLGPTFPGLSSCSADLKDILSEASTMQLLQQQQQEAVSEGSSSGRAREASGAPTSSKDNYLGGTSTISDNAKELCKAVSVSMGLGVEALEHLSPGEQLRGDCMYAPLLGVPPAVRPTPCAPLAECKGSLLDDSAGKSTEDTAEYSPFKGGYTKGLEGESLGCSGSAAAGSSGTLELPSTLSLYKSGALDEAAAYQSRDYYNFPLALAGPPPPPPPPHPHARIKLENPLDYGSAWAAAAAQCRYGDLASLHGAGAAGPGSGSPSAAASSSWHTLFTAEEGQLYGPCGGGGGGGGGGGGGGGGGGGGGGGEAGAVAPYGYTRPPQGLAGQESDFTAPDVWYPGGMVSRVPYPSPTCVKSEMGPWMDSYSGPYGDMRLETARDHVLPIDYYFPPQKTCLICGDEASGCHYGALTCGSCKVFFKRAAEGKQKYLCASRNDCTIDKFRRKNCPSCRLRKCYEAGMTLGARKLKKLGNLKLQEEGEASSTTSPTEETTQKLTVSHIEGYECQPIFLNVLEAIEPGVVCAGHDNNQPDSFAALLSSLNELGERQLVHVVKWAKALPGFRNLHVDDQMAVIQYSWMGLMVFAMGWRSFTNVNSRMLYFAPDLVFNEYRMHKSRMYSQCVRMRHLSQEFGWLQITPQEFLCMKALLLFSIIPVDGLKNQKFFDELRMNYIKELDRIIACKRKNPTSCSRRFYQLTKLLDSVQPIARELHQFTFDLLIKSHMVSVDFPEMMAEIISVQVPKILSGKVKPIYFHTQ

CN1C(=O)c2ccc([N+](=O)[O-])cc2C1=O
not listed: [18] | [19] | [20]
inactive: all other assays above

CCCCCCCCCCCCCC[P+](CCCC)(CCCC)CCCC
active: [2] 19.4 µM and 15.5 µM | [3] 17.3 µM and 21.9 µM | [4] 21.8 µM and 15.5 µM | [5] 387 nM and 616 nM | [6] 24.4 µM and 19.5 µM | [8] 24.4 µM and 19.5 µM | [9] 60.8 µM and 30.6 µM | [10] 27.1 µM and 21.7 µM | [11] 1.08 µM and 1.72 µM | [12] 2.71 µM and 4.33 µM | [13] 68.2 µM and 68.6 µM | [14] 27.1 µM | [15] 30.5 µM and 30.6 µM | [17] 24.2 nM and 61.1 nM
inactive: [1] | [7] | [18] | [16]

OCC(CO)N[C@H]1C[C@](O)(CO)[C@@H](O)[C@H](O)[C@H]1O
not listed: [4]
inactive: all other assays above

O=C(O)Cn1cnnn1
not listed: [5] | [7] | [13] | [14] | [19] | [20]
inactive: all other assays above

O=C1NCC2(CCN(CCc3ccccc3)CC2)O1
not listed: [5] | [7] | [9] | [11]
inactive: all other assays above

CC(C(O)c1ccc(O)cc1)N1CCC(Cc2ccccc2)CC1 (centres undefined)
not listed: [5] | [8] | [11] | [20]
inactive: all other assays above

O=C(O)CP(=O)(O)O
not listed: [5] | [8] | [11]
inactive: all other assays above

CCC(=O)/C=C/C1C(C)=CCCC1(C)C (centres undefined)
39 µM (active) and inactive: [3]
not listed: [5] | [9] | [11] | [12] | [13] | [14] | [19] | [20]
inactive: all other assays above

Cc1c2oc3c(C)ccc(C(=O)N[C@@H]4C(=O)N[C@H](C(C)C)C(=O)N5CCC[C@H]5C(=O)N(C)CC(=O)N(C)[C@@H](C(C)C)C(=O)O[C@@H]4C)c3nc-2c(C(=O)N[C@@H]2C(=O)N[C@H](C(C)C)C(=O)N3CCC[C@H]3C(=O)N(C)CC(=O)N(C)[C@@H](C(C)C)C(=O)O[C@@H]2C)c(N)c1=O (I: T[dV]P[Sar][NMeV] / II: T[dV]P[Sar][NMeV]; ester I:1-I:C, II:1-II:C; linker I:N-II:N via Actinocin(9to1))
active: [2] 21.3 nM | [4] 8.47 µM and 9.52 µM | [5] 16.9 nM and 23.9 nM | [9] 26.6 µM | [11] 26.6 nM and 9.4 nM | [12] 23.7 nM and 53.1 nM | [15] 42.1 nM and 119 nM | [17] 2.1 nM
not listed: [6] | [8] | [10] | [14]
inactive: all other assays above

COC(c1ccccc1)(c1ccccc1)[C@H](Oc1nc(C)cc(C)n1)C(=O)O
not listed: [5] | [7] | [11] | [12]
inactive: all other assays above

Cc1scc2c1N(C(=O)CN1CCN(C)CC1)c1ccccc1NC2=O
not listed: [4] | [11]
inactive: all other assays above
